Test [1] can be described thus: Cytotoxicity counterscreen for inhibitors of SARS-CoV-2 cell entry (AID 1645845). Also: nearly all actives have a fitted effect of over 50% in size. The following applies: cell viability (SARS-CoV-2 entry assay cells); series mostly up to 57.1 µM. A digest of the protocol: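 HEK293-ACE2 cells (Expi293F stably expressing human ACE2) seeded overnight, then compound for 1 h plus 48 h at 37C. Viability as ATP content by luminescence; normalized to wells with cells and media-only wells.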

Test [2] can be described thus: Primary qHTS to identify inhibitors of SARS-CoV-2 cell entry (AID 1645846). Also: nearly all actives have a fitted effect of over 45% in size. To be noted: SARS-CoV-2 pseudovirus cell entry assay, luminescence; activity change, negative = inhibition: at 57.1 µM (top of the series) unless noted; series mostly up to 57.1 µM. In a few lines: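 Luminescence readout (Bright-Glo luciferase) 48 h after pseudoparticle addition. HEK293-ACE2 cells, 1500/well; compound pre-incubation 1 h; Normalized to spike PP and bald PP.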
(In general: In qHTS, concentration-response curves come from the screen itself.)

The record followed here is PubChem BioAssay (NCATS).

Several values for one entry are separate records, joined by “and”; a condition that tells them apart may be missing. Equal values may be shown once. Results filed as inconclusive are left out. Activity calls are given as the source filed them. Calls follow the shape of the full dose curve.
Potency is read from the fitted curve at half-maximal effect.

For `Nc1ccc(S(=O)(=O)Nc2nccs2)cc1`, in test [1], the Potency entry is “inactive”. The activity change, negative = inhibition in test [2] was determined as 4.2%.

Turning to `CCOc1cc(N)c(Cl)cc1C(=O)NCC1CN(Cc2ccc(F)cc2)CCO1` (stereo not given), the Potency entry in test [1] and in test [2] was “inactive” throughout.

Regarding `CCCC(=O)O[C@]1(C(=O)CC)CC[C@H]2[C@@H]3CCC4=CC(=O)CC[C@]4(C)[C@H]3[C@@H](O)C[C@@]21C`, the Potency result in test [1] and in test [2] was “inactive” in each case.

Regarding `CC[N+](CC)(CC(=O)Nc1c(C)cccc1C)Cc1ccccc1`, the Potency entry in test [1] and in test [2] was “inactive” throughout.

For the compound `COCCc1ccc(OCC(O)CNC(C)C)cc1` (stereo not given), in test [1], the Potency entry was “inactive”. Also, the activity change, negative = inhibition in test [2] is -1.24%.

As to `NC(=O)CC[C@@H](N)C(=O)O`, in test [1], the Potency result is “inactive”. Also, the activity change, negative = inhibition in test [2] was -8.52%.

In the case of `COC(=O)C1=C(C)NC(C)=C(C(=O)OCCCN2CCC(c3ccccc3)(c3ccccc3)CC2)C1c1cccc([N+](=O)[O-])c1` (stereo not given), the Potency in test [1] is 28.2 µM (active); in test [2], 8.91 µM (active).

Take `COc1ccc2c(c1)c(CC(=O)O)c(C)n2C(=O)c1ccc(Cl)cc1`: the Potency entry in test [1] and in test [2] was “inactive” each time.

Consider `c1ccc(CN(CC2=NCCN2)c2ccccc2)cc1`, for which the Potency entry in test [1] and in test [2] was “inactive” each time.

On to `CC1(C)O[C@@H]2C[C@H]3[C@@H]4C[C@H](F)C5=CC(=O)C=C[C@]5(C)[C@H]4[C@@H](O)C[C@]3(C)[C@]2(C(=O)CO)O1`, for which the Potency result in test [1] is “inactive”. Besides, the activity change, negative = inhibition in test [2] is 12.8% and -23.3%.

On to `CN(C)CCOC(c1ccccc1)c1ccccc1`, for which, in test [1], the Potency result was “inactive”. The activity change, negative = inhibition in test [2] was -13.9%.

Consider `CN(C)CCCOC1(Cc2ccccc2)CCCCCC1`, for which, in test [1], the Potency result was “inactive”. For the same compound, the activity change, negative = inhibition in test [2] is -0.0488%.

Regarding `O=c1cc(CO)occ1O`, the Potency result in test [1] and in test [2] was “inactive” throughout.

With `CC1(C)S[C@@H]2[C@H](N=CN3CCCCCC3)C(=O)N2[C@H]1C(=O)O`, the Potency entry in test [1] was “inactive”. Also, the activity change, negative = inhibition in test [2] was 0.13%.

With `Cc1cc(O)c(C(C)C)cc1Cl`, the Potency entry in test [1] and in test [2] was “inactive” throughout.
